# Assay results as given in PubChem BioAssay.
# “And” between values parts separate entries of the source, which are not always exact repeats. Equal values may be shown once. The source made the active and inactive calls.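 Rule for the calls, unless noted: active = compounds whose cell count with miR-34 switched on is under 0.7 times the count with it off; inactive = the rest.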
# Columns and labels:
# [1] = stimulators of nuclear beta-catenin in C2C12, primary screen, imaging, WNT3A-conditioned medium, mouse C2C12, NPC library (AID 1117326; in the data active = nuclear beta-catenin stimulation mostly above about 4.2%, no sharp cut-off; inactive = mostly below about 10%); conditions: stronger effect = higher value
# [2] = stimulators of insulin release from INS-1E, primary screen, cell-based, 5 mM glucose, NPC library (AID 1117329;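 active = compound raises insulin release from rat beta cells at 5 mM glucose, no numeric limit stated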); conditions: rat INS-1E insulin secretion, at 10 µM, stronger effect = higher value
# [3] = growth inhibition of GSK3B-pretreated HCT116 cells – cell-based, CellTiter-Glo, 0.2 to 20 µM (AID 1117336;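 active = compounds lowering colon cancer cell viability after pretreatment blocking the GSK3B kinase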); conditions: HCT116 viability after GSK3B inhibitor, at 20 µM, stronger effect = higher value
# [4] = inhibition of endothelial tube formation, primary screen, imaging, VEGF stimulated, CD31 staining, tube area, NPC library (AID 1117340;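 active = compound that reduces growth-factor-driven endothelial tube area in a mixed cell culture, no cutoff stated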); conditions: VEGF-stimulated ADSC/ECFC co-culture, at 10 µM, stronger effect = higher value
# [5] = glucagon-like peptide 1 release enhancers, primary assay, NCI-H716 cell line, NPC library (AID 1117341;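 active = compound raises GLP1 secretion from the human gut endocrine cells, with no numeric limit stated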); conditions: NCI-H716 cells, at 10 µM, stronger effect = higher value
# [6] = HCT116 colon cancer cell growth inhibition, primary screen, CellTiter-Glo luminescence, NPC library (AID 1117342;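 active = compounds that lower survival of HCT116 colon cancer cells in the luminescence readout, no numeric limit stated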); conditions: at 20 µM (top of the series)
# [7] = CellTiter-Glo luminescent readout of SW480 viability loss, NPC library primary (AID 1117343;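 active = compounds that lower viability of the colon cancer cells in the luminescence readout, with no numeric limit stated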); conditions: CellTiter-Glo luminescence; at 20 µM (top of the series)
# [8] = decreased DLD-1 cellular survival, CellTiter-Glo luminescent readout, NPC compound collection, primary HTS (AID 1117346;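 active = compounds that lower survival of DLD-1 colon cancer cells in the luminescence readout, no cutoff given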); conditions: DLD-1 viability, CellTiter-Glo luminescence; at 20 µM (top of the series)
# [9] = differential killing of epithelial or mesenchymal cells, primary screen, imaging, PC-3E GFP, TEM4-18 mCherry, co-culture (AID 1345086;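 active = compounds killing one labelled cell type while sparing the other, by normalised counts and ratio limits, not self-fluorescent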;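 for all read-outs here: cells exposed to compound for 72 h before imaging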;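 for red/green cell ratio (normalised): normalised mesenchymal count divided by normalised epithelial count so high means epithelial killing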); conditions: imaging cell counts, at 1 µM; for red/green cell ratio (normalised): actives lie on both sides
# [10] = sensitizers of A549 cells to miR-34 induction, primary screen, imaging, A549 dox-inducible miR-34, nuclei and caspase counts (AID 1347080); conditions: A549 miR-34 inducible, Hoechst nuclei count, 48 h
# [11] = survival rescue of mitochondrial mutant cells in low glucose, primary screen, MELAS cybrids, Rieske KO mouse fibroblasts, CellTiter-Glo (AID 1508586;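 active = mean z-score across replicates of 1.96 or higher in either the MELAS or the Rieske mutant cell line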;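 note: z relative to plate mean and SD of compound and empty wells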)
# [12] = target: NAD(+) hydrolase SARM1 (Homo sapiens) (UniProt Q6SZW1); test: SARM1 TIR NADase inhibitors, cell lysate, NAD-Glo luminescence (AID 1508614;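 active = compound whose remaining NAD level is above about 45 nM, limit read from the data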;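 note: higher remaining NAD means stronger inhibition of SARM1 NADase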); conditions: SAM-TIR HEK293T lysate NADase, at 1 µM, stronger effect = higher value
# [13] = liver-stage malaria parasite growth inhibition, primary screen, cell-based, HepG2, luciferase luminescence, HepG2 viability (AID 624349; in the data active = parasite load remaining mostly below about 12%, no sharp cut-off; inactive = mostly above about 10%;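 note: 100% = mean of DMSO negative control wells on the same plate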); conditions: P. berghei liver stage in HepG2, luciferase luminescence, concentration not given here; parasite load remaining: stronger effect = lower value; viability: measured here: HepG2 viability without parasites
# [14] = system: Aerobactin synthetase IucA (Klebsiella pneumoniae, hypervirulent); test: IucA enzyme inhibition, biochemical, LOPAC library, absorbance readout (AID 1346212; call rule not given here;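 note: 100% = no compound wells and 0% = no enzyme wells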); conditions: IucA enzyme assay, absorbance (OD) readout; stronger effect = lower value;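 tested at 8 µM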
# [15] = viability rescue of complex I mutant cybrids, primary screen, cell-based, galactose medium, ATP luminescence (AID 1645843;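 active = z-score of at least 1.8 in each of two replicates, scored against plate mean and spread of sample wells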;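 note: positive z means more ATP and so rescue of galactose-driven cybrid death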); conditions: complex I mutant cybrid cells, 72 h, stronger effect = higher value
# [16] = hESC survival regulators, cell-based (AID 493140; call rule not given here;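 note: cells exposed to compounds for four days before counting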); conditions: human embryonic stem cell survival screen; stronger effect = higher value
# [17] = measured here: epithelial PC-3E GFP cell survival
# [18] = measured here: mesenchymal TEM4-18 mCherry cell survival
# [19] = measured here: relative caspase fold change +Dox/-Dox
# [20] = measured here: total cells with miR-34 induction, stronger effect = lower value
# [21] = measured here: total cells without miR-34 induction
# [22] = MELAS cybrid survival, CellTiter-Glo 48 h, stronger effect = higher value
# [23] = Rieske KO mouse fibroblast survival, CellTiter-Glo 72 h
# [24] = stronger effect = lower value, cell number ratio, induced over uninduced
# NAD(+) hydrolase SARM1 (Homo sapiens), sequence (Q6SZW1 whole entry, looked up): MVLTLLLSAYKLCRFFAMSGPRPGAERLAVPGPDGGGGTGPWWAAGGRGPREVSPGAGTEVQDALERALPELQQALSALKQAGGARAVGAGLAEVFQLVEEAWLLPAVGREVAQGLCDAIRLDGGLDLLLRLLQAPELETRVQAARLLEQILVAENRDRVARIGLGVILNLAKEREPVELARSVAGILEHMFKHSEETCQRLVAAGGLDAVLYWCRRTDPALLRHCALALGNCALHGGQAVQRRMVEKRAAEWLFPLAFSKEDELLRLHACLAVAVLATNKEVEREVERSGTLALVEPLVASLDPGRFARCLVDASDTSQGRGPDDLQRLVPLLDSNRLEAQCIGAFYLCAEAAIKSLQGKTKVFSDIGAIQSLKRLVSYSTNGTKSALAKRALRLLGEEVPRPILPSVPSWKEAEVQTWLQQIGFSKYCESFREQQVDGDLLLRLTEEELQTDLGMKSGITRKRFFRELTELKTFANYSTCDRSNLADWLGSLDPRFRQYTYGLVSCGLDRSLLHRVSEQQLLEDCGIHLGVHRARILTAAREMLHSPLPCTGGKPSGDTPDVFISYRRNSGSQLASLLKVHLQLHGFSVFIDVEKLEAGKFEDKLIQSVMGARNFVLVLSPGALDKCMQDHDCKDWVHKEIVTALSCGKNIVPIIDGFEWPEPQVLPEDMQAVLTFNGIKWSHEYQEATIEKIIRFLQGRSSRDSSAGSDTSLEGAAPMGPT
smiles,measurement,setting,value
CNCC(=O)c1ccc(O)c(O)c1,nuclear beta-catenin stimulation,[1]; at 10 µM,-2.8% (inactive)
same,nuclear beta-catenin stimulation,"[1]; stimulation, at 2 µM",-1.5%
same,insulin secretion stimulation,[2],-0.7% (inactive)
same,viability decrease,[3],44.4% (inactive)
same,tube area decrease,[4],-23.7% (inactive)
same,GLP1 secretion stimulation,[5],-4.7% (inactive)
same,inhibition of viability,[6],20.7% (inactive)
same,viability decrease (inhibition),[7],24.3% (inactive)
same,viability decrease (inhibition),[8],19.2% (inactive)
same,red/green cell ratio (normalised),"[9]; counts scaled to control wells, 1 = unselective",1.24 (inactive)
same,normalised cell number,[9]; [17],1.18
same,normalised cell number,[9]; [18],1.47
same,fold change,[10]; stronger effect = lower value,0.925 (inactive) and 0.971 (inactive)
same,fold change,[10]; [19],0.648 and 0.466
same,cell count,[10]; [20],6760 and 7680
same,cell count,[10]; [21],7310 and 7920
same,z-score,[11]; [22],-0.0398 (inactive)
same,z-score,[11]; [23],-0.269
same,remaining NAD,[12],10 nM (inactive)
CN1C[C@@H](NS(=O)(=O)N(C)C)C[C@@H]2c3cccc4c3c(cn4C)C[C@H]21,parasite load remaining,[13],32.6% (inactive)
same,viability,[13],102%
same,nuclear beta-catenin stimulation,[1]; at 10 µM,0.4% (inactive)
same,nuclear beta-catenin stimulation,"[1]; stimulation, at 2 µM",1.4%
same,insulin secretion stimulation,[2],3.7% (inactive)
same,viability decrease,[3],9.6% (inactive)
same,tube area decrease,[4],-8.8% (inactive)
same,GLP1 secretion stimulation,[5],4.1% (inactive)
same,inhibition of viability,[6],36.4% (inactive)
same,viability decrease (inhibition),[7],48% (inactive)
same,viability decrease (inhibition),[8],9% (inactive)
same,remaining activity,[14],113% (inactive)
same,fold change,[10]; stronger effect = lower value,0.878 (inactive)
same,fold change,[10]; [19],1.21
same,cell count,[10]; [20],9040
same,cell count,[10]; [21],10300
same,z-score,[11]; [22],0.531 (inactive)
same,z-score,[11]; [23],0.143
same,z-score,[15],0.405 (inactive)
O=[N+]([O-])c1ccc([As](=O)(O)O)cc1,nuclear beta-catenin stimulation,[1]; at 10 µM,2.2% (inactive)
same,nuclear beta-catenin stimulation,"[1]; stimulation, at 2 µM",1%
same,insulin secretion stimulation,[2],-1.1% (inactive)
same,viability decrease,[3],-9.2% (inactive)
same,tube area decrease,[4],3.2% (inactive)
same,GLP1 secretion stimulation,[5],-5.4% (inactive)
same,inhibition of viability,[6],-30.4% (inactive)
same,viability decrease (inhibition),[7],101% (active)
same,viability decrease (inhibition),[8],-9.5% (inactive)
same,red/green cell ratio (normalised),[9],0.85 (inactive)
same,normalised cell number,[9]; [17],1.16
same,normalised cell number,[9]; [18],0.99
same,fold change,[10]; stronger effect = lower value,0.887 (inactive)
same,fold change,[10]; [19],1.5
same,cell count,[10]; [20],8880
same,cell count,[10]; [21],10000
same,remaining NAD,[12],10 nM (inactive)
CC(C)c1c(CN(C)C(C)Cc2ccccc2)n(C)n(-c2ccccc2)c1=O (stereo not given),survival,[16],1.08 (inactive)
same,parasite load remaining,[13],76.8% (inactive)
same,viability,[13],87.3%
same,nuclear beta-catenin stimulation,[1]; at 10 µM,1.5% (inactive)
same,nuclear beta-catenin stimulation,"[1]; stimulation, at 2 µM",5.4%
same,insulin secretion stimulation,[2],0% (inactive)
same,viability decrease,[3],-83% (inactive)
same,tube area decrease,[4],9.4% (inactive)
same,GLP1 secretion stimulation,[5],3.9% (inactive)
same,inhibition of viability,[6],50.3% (active)
same,viability decrease (inhibition),[7],103% (active)
same,viability decrease (inhibition),[8],73.2% (active)
same,red/green cell ratio (normalised),[9],1.06 (inactive)
same,normalised cell number,[9]; [17],0.93
same,normalised cell number,[9]; [18],0.98
same,fold change,[10]; stronger effect = lower value,0.889 (inactive)
same,fold change,[10]; [19],1.06
same,cell count,[10]; [20],8350
same,cell count,[10]; [21],9380
same,z-score,[11]; [22],-1.05 (inactive)
same,z-score,[11]; [23],0.158
same,remaining NAD,[12],10 nM (inactive)
O=C(O)c1ccc2[nH]cc(CCCCN3CC=C(c4ccccc4)CC3)c2c1,nuclear beta-catenin stimulation,[1]; at 10 µM,-0.5% (inactive)
same,nuclear beta-catenin stimulation,"[1]; stimulation, at 2 µM",-1.8%
same,insulin secretion stimulation,[2],2.5% (inactive)
same,viability decrease,[3],5.1% (inactive)
same,tube area decrease,[4],-17.1% (active)
same,GLP1 secretion stimulation,[5],-2% (inactive)
same,inhibition of viability,[6],18.8% (inactive)
same,viability decrease (inhibition),[7],-17.9% (inactive)
same,viability decrease (inhibition),[8],-14.3% (inactive)
same,fold change,[10]; [24],0.916 (inactive)
same,fold change,[10]; [19],1.13
same,cell count,[10]; [20],8600
same,cell count,[10]; [21],9380
same,z-score,[15],-0.035 (inactive)
CC(C)(C)OC(=O)c1ncn2c1[C@@H]1CCCN1C(=O)c1c(Br)cccc1-2,nuclear beta-catenin stimulation,[1]; at 10 µM,4% (inactive)
same,nuclear beta-catenin stimulation,"[1]; stimulation, at 2 µM",2.4%
same,insulin secretion stimulation,[2],-0.65% (inactive)
same,viability decrease,[3],13.7% (inactive)
same,tube area decrease,[4],2% (inactive)
same,GLP1 secretion stimulation,[5],-0.4% (inactive)
same,inhibition of viability,[6],26.5% (inactive)
same,viability decrease (inhibition),[7],-7.5% (inactive)
same,viability decrease (inhibition),[8],7.7% (inactive)
same,fold change,[10]; [24],0.898 (inactive)
same,fold change,[10]; [19],1.56
same,cell count,[10]; [20],6920
same,cell count,[10]; [21],7710
same,z-score,[15],-0.115 (inactive)
Cc1ccc(S(=O)(=O)N[C@@H](CCCCN)C(=O)CCl)cc1,nuclear beta-catenin stimulation,[1]; at 10 µM,2.3% (inactive)
same,nuclear beta-catenin stimulation,"[1]; stimulation, at 2 µM",0%
same,insulin secretion stimulation,[2],0.9% (inactive)
same,viability decrease,[3],-9.5% (inactive)
same,tube area decrease,[4],13% (inactive)
same,GLP1 secretion stimulation,[5],-1.9% (inactive)
same,inhibition of viability,[6],-8.6% (inactive)
same,viability decrease (inhibition),[7],12.5% (inactive)
same,viability decrease (inhibition),[8],-7% (inactive)
same,remaining activity,[14],114% (inactive)
same,fold change,[10]; stronger effect = lower value,0.989 (inactive) and 0.965 (inactive)
same,fold change,[10]; [19],1.42 and 1.58
same,cell count,[10]; [20],9040 and 5750
same,cell count,[10]; [21],9130 and 5960
same,z-score,[15],-0.59 (inactive)
N#CC(C#N)=Cc1ccc(O)c(O)c1,survival,[16],57.1 (inactive)
same,nuclear beta-catenin stimulation,[1]; at 10 µM,3.9% (inactive)
same,nuclear beta-catenin stimulation,"[1]; stimulation, at 2 µM",3.3%
same,insulin secretion stimulation,[2],0.65% (inactive)
same,viability decrease,[3],86.7% (active)
same,tube area decrease,[4],17.4% (inactive)
same,GLP1 secretion stimulation,[5],-2.9% (inactive)
same,inhibition of viability,[6],55.1% (active)
same,viability decrease (inhibition),[7],62.8% (active)
same,viability decrease (inhibition),[8],48.5% (inactive)
same,remaining activity,[14],120% (inactive)
same,fold change,[10]; stronger effect = lower value,1.02 (inactive) and 0.942 (inactive) and 0.96 (inactive)
same,fold change,[10]; [19],1.77 and 0.329 and 1.5
same,cell count,[10]; [20],8900 and 8210 and 9690
same,cell count,[10]; [21],8760 and 8720 and 10100
same,z-score,[11]; [22],-0.508 (inactive)
same,z-score,[11]; [23],-0.257
same,z-score,[15],-0.735 (inactive) and -0.66 (inactive)
Cc1nnc2n1-c1sc(CCC(=O)N3CCOCC3)cc1C(c1ccccc1Cl)=NC2,nuclear beta-catenin stimulation,[1]; at 10 µM,0.3% (inactive)
same,nuclear beta-catenin stimulation,"[1]; stimulation, at 2 µM",-0.9%
same,insulin secretion stimulation,[2],3.7% (inactive)
same,viability decrease,[3],11.7% (inactive)
same,tube area decrease,[4],1.8% (inactive)
same,GLP1 secretion stimulation,[5],0.4% (inactive)
same,inhibition of viability,[6],13.6% (inactive)
same,viability decrease (inhibition),[7],-4.5% (inactive)
same,viability decrease (inhibition),[8],-5.7% (inactive)
same,fold change,[10]; stronger effect = lower value,1.01 (inactive)
same,fold change,[10]; [19],0.912
same,cell count,[10]; [20],9280
same,cell count,[10]; [21],9210
same,z-score,[15],-0.365 (inactive)
COc1ccc(C(=O)c2c(C)n(CCN3CCOCC3)c3ccccc23)cc1,parasite load remaining,[13],50.5% (inactive)
same,viability,[13],159%
same,nuclear beta-catenin stimulation,[1]; at 10 µM,1.2% (inactive)
same,nuclear beta-catenin stimulation,"[1]; stimulation, at 2 µM",0.9%
same,insulin secretion stimulation,[2],-0.5% (inactive)
same,viability decrease,[3],75% (active)
same,tube area decrease,[4],8.1% (inactive)
same,GLP1 secretion stimulation,[5],1.7% (inactive)
same,inhibition of viability,[6],54% (active)
same,viability decrease (inhibition),[7],65% (active)
same,viability decrease (inhibition),[8],39.5% (inactive)
same,fold change,[10]; stronger effect = lower value,0.898 (inactive)
same,fold change,[10]; [19],1.25
same,cell count,[10]; [20],9440
same,cell count,[10]; [21],10500
same,z-score,[11]; [22],0.332 (inactive)
same,z-score,[11]; [23],0.082
same,z-score,[15],0.375 (inactive)
